# Measurements published in PubChem BioAssay.
# Active and inactive are the calls of the source.
# Experiments:
# [1] = tested on: Plasmodium falciparum Sir2 (PF13_0152, Sir2A); experiment: Plasmodium falciparum Sir2A binding compounds – biochemical, small-molecule microarray, 635 nm fluorescence, primary screen (AID 1098); conditions: fluorescence 635 nm, higher = more signal;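 note: score merges spot fluorescence intensity with its signal-to-noise ratio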
# [2] = probe aDKK1 binding to arrayed compounds – biochemical, biotinylated probe, 635/667 nm fluorescence, primary screen (AID 1099); conditions: small-molecule microarray, higher = more signal;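 note: score merges 667nm spot fluorescence with signal to noise across triplicate slides; reference of the scale not given here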
# [3] = probe aCHRDL2 binding to arrayed compounds – biochemical, biotinylated probe, 635/667 nm fluorescence, primary screen (AID 1100); conditions: small-molecule microarray, higher = more signal
# [4] = change in splice reporter luminescence, either direction, cell-based, HEK293, spliceosome inhibition project, primary screen (AID 1101); conditions: HEK293 splicing luciferase reporter, 24 h, higher = more signal, called active from +8 up or from −8 down;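 note: HEK293 cells carrying a splicing-competent luciferase reporter gene; test concentration not given here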
# [5] = molecular target: Fibroblast growth factor 10 (Homo sapiens) (UniProt O15520); experiment: compounds binding fibroblast growth factor 10 – biochemical, small-molecule microarray, 635 nm fluorescence, primary screen (AID 1102); conditions: FGF10 binding, fluorescence 635 nm, higher = more signal
# [6] = tested on: glycogen synthase kinase-3 (GSK3A per assay name; protocol says GSK3B); experiment: compounds binding glycogen synthase kinase-3 – biochemical, small-molecule microarray, 635 nm fluorescence, GSK3A, primary screen (AID 1103); conditions: fluorescence 635 nm, higher = more signal; note: the record names both GSK3A and GSK3B
# [7] = molecular target: Epidermal growth factor receptor (Homo sapiens) (UniProt P00533); experiment: compounds binding epidermal growth factor receptor – biochemical, small-molecule microarray, 635 nm fluorescence, primary screen (AID 1104); conditions: EGFR binding, higher = more signal;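 note: score merges 667 nm emission intensity with spot signal to noise over triplicate slides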
# [8] = molecular target: Follistatin-related protein 3 (Homo sapiens) (UniProt O95633); experiment: compounds binding follistatin-related protein 3 – biochemical, small-molecule microarray, 635 nm fluorescence, primary screen (AID 1105); conditions: FSTL3 binding, higher = more signal;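 note: score merges emission near 667 nm and signal to noise per printed spot across three slides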
# [9] = molecular target: Dickkopf-related protein 1 (Homo sapiens) (UniProt O94907); experiment: small molecules binding DKK1 protein – biochemical, small-molecule microarray, 635 nm fluorescence scan, primary screen (AID 1106); conditions: higher = more signal;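 note: score merges emission near 667 nm with signal to noise over three replicate slides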
# [10] = tested on: Inhibin beta A chain (activin A); experiment: small molecules binding activin A – biochemical, small-molecule microarray, 635 nm fluorescence scan, primary screen (AID 1107); conditions: INHBA, higher = more signal;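 note: mouse activin A protein probed at 4.33 µg/mL on printed slides; score merges bound-protein fluorescence near 667 nm with spot signal-to-noise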
# Sequence of Follistatin-related protein 3 (Homo sapiens) (O95633 whole entry, looked up): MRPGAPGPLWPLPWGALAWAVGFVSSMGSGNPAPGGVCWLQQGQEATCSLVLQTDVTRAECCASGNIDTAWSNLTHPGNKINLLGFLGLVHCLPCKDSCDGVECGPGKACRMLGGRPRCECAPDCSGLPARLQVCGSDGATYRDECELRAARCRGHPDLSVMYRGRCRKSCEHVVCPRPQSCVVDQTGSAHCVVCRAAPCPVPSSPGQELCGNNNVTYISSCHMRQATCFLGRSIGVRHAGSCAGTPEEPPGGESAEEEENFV
# Sequence of Epidermal growth factor receptor (Homo sapiens) (P00533 whole entry, looked up): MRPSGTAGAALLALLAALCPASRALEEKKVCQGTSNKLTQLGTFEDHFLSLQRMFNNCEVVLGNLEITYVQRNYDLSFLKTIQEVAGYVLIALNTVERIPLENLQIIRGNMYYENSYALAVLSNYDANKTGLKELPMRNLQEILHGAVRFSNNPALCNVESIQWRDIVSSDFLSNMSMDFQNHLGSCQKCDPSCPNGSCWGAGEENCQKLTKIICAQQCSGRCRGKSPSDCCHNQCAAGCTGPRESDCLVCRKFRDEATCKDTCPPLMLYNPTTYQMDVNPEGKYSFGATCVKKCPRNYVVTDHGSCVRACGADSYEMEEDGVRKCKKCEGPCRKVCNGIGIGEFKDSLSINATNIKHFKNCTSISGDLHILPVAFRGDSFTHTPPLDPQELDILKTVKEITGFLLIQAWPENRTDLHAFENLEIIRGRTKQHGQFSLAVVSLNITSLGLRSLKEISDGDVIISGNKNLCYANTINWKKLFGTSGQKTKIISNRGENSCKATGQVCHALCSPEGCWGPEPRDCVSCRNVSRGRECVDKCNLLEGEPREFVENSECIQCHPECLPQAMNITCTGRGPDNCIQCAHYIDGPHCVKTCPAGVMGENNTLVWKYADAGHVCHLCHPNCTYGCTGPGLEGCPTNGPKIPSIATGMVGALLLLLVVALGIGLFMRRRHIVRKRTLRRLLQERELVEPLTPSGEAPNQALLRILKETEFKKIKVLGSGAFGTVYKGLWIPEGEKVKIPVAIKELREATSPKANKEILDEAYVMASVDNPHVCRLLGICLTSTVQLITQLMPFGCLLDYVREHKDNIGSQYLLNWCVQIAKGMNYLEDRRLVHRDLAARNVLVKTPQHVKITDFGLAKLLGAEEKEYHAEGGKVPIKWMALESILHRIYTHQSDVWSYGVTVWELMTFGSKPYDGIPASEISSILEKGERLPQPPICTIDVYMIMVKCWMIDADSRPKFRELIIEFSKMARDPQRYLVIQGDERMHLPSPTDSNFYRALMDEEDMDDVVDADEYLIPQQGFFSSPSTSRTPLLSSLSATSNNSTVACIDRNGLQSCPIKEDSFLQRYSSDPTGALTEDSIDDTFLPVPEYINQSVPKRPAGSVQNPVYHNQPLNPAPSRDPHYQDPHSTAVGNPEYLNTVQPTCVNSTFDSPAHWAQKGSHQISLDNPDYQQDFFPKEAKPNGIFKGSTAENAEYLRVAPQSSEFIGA
# Sequence of Dickkopf-related protein 1 (Homo sapiens) (O94907 whole entry, looked up): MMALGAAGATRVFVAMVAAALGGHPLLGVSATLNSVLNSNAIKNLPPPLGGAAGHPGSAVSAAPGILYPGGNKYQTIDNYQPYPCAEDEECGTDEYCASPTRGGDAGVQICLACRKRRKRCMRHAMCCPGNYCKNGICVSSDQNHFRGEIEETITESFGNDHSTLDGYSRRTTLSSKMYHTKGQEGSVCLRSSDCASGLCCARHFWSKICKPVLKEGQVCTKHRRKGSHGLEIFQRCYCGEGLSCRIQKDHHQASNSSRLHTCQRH
# Sequence of Fibroblast growth factor 10 (Homo sapiens) (O15520 whole entry, looked up): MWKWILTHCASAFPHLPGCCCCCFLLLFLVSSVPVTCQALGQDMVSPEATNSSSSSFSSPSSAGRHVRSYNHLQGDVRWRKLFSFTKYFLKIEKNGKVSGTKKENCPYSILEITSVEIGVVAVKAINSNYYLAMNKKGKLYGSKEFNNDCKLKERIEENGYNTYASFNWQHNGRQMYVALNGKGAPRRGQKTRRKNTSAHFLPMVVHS
compound,measurement,setting,value
COCCn1c(C(=O)N2CCCC2)cc2c1C[C@H]1CN(C(=O)c3ccccc3)[C@@](Cc3ccccc3)(C(=O)OC)[C@@H]21,composite z-score,[1],1.06
same,composite z-score,[2],0.592
same,composite z-score,[3],0.268
same,z-score,[4],-1.09 (inactive)
same,composite z-score,[5],1.15
same,composite z-score,[6],1.26
same,composite z-score,[7],-0.273
same,composite z-score,[8],0.166
same,composite z-score,[9],0.257
same,composite z-score,[10],0.693
C=C(COC)/C(=C/C[C@H](OC(=O)c1ccncc1)c1ccc(OCCO)cc1)c1cc(C(=O)OC)ccc1OC,composite z-score,[1],0.674
same,composite z-score,[2],0.17
same,composite z-score,[3],0.118
same,z-score,[4],-0.767 (inactive)
same,composite z-score,[5],1.47
same,composite z-score,[6],0.32
same,composite z-score,[7],-0.0503
same,composite z-score,[8],0.967
same,composite z-score,[9],0.8
same,composite z-score,[10],1.04
C=CCC(OC(C)=O)[C@@H]1[C@@H](N(Cc2ccc(-c3cccc(C(F)(F)F)c3)o2)C(=O)c2cccc3ccccc23)c2cc(OCCCO)ccc2N1C(=O)c1ccc2ccccc2n1 (stereo not given in full),composite z-score,[1],0.765
same,composite z-score,[2],-0.262
same,composite z-score,[3],0.52
same,z-score,[4],-1.29 (inactive)
same,composite z-score,[5],0.0448
same,composite z-score,[6],-0.684
same,composite z-score,[7],-0.117
same,composite z-score,[8],0.113
same,composite z-score,[9],0.144
same,composite z-score,[10],1.47
C=CCC(OC(C)=O)[C@@H]1[C@@H](N(Cc2cc3ccccc3o2)C(=O)c2cccc3ccccc23)c2cc(OCCCO)ccc2N1C(=O)c1ccc2ccccc2c1 (stereo not given in full),composite z-score,[1],-0.459
same,composite z-score,[2],0.245
same,composite z-score,[3],0.246
same,z-score,[4],-1.18 (inactive)
same,composite z-score,[5],0.0473
same,composite z-score,[6],-0.553
same,composite z-score,[7],-0.0798
same,composite z-score,[8],0.182
same,composite z-score,[9],0.0022
same,composite z-score,[10],0.867
CCN(CC)c1ccc(N2CC=CC34O[C@@H]5C=CCOC(=O)[C@@H]5[C@H]3C(=O)N(CCO)[C@@H]4C2=O)cc1 (stereo not given in full),composite z-score,[1],1.47
same,composite z-score,[2],-0.0117
same,composite z-score,[3],0.54
same,z-score,[4],0.0206 (inactive)
same,composite z-score,[5],-0.938
same,composite z-score,[6],-0.562
same,composite z-score,[7],-1.66
same,composite z-score,[8],-0.952
same,composite z-score,[9],-1.51
same,composite z-score,[10],-0.292
C=CCC(OC(C)=O)[C@@H]1[C@@H](N(Cc2cc3ccccc3o2)C(=O)c2ccc(-c3ccccc3)cc2)c2cc(OCCCO)ccc2N1C(=O)c1ccc2ccccc2n1 (stereo not given in full),composite z-score,[1],-0.148
same,composite z-score,[2],0.0919
same,composite z-score,[3],0.51
same,z-score,[4],-0.0569 (inactive)
same,composite z-score,[5],-0.0302
same,composite z-score,[6],-1.24
same,composite z-score,[7],-0.0803
same,composite z-score,[8],-0.205
same,composite z-score,[9],0.157
same,composite z-score,[10],1.33
COc1ccc([Si](C)(C)[C@H]2[C@H](CCO)O[C@@]3(C(=O)N(Cc4ccccc4)c4ccc(N(C=O)c5ccccc5)cc43)[C@@H]2C)cc1,composite z-score,[1],0.638
same,composite z-score,[2],0.0036
same,composite z-score,[3],-0.19
same,z-score,[4],-0.663 (inactive)
same,composite z-score,[5],0.651
same,composite z-score,[6],-0.273
same,composite z-score,[7],0.0677
same,composite z-score,[8],0.618
same,composite z-score,[9],0.167
same,composite z-score,[10],0.2
CC(c1ccccc1)C(O)C1C=CC2C(=O)N(c3ccccc3)C(=O)C2N1Nc1ccc(C#N)cc1 (stereo not given),composite z-score,[1],1.27
same,composite z-score,[2],0.0897
same,composite z-score,[3],0.582
same,z-score,[4],-0.44 (inactive)
same,composite z-score,[5],0.975
same,composite z-score,[6],1.32
same,composite z-score,[7],0.702
same,composite z-score,[8],1.48
same,composite z-score,[9],-0.163
same,composite z-score,[10],0.251
CCCCC(=C=CC[C@H](O)c1ccc(OCCO)cc1)C[C@H](O)c1ccccn1,composite z-score,[1],0.856
same,composite z-score,[2],-0.0313
same,composite z-score,[3],-0.112
same,z-score,[4],0.107 (inactive)
same,composite z-score,[5],1.35
same,composite z-score,[6],0.583
same,composite z-score,[7],-0.229
same,composite z-score,[8],0.416
same,composite z-score,[9],0.215
same,composite z-score,[10],0.669
C=C(CCCC)C(=O)CC[C@H](OC(=O)c1cccnc1)c1ccc(CO)o1,composite z-score,[1],1.3
same,composite z-score,[2],-0.013
same,composite z-score,[3],-0.519
same,z-score,[4],0.981 (inactive)
same,composite z-score,[5],1.13
same,composite z-score,[6],1.17
same,composite z-score,[7],0.266
same,composite z-score,[8],1.3
same,composite z-score,[9],1.36
same,composite z-score,[10],1.19
CCCCN1CC=CC23O[C@@H]4/C=C\CCC(C)OC(=O)C4[C@H]2C(=O)N(C(C)CO)[C@@H]3C1=O (stereo not given in full),composite z-score,[1],0.356
same,composite z-score,[2],-0.463
same,composite z-score,[3],-0.471
same,z-score,[4],1.07 (inactive)
same,composite z-score,[5],-0.816
same,composite z-score,[6],-0.937
same,composite z-score,[7],-0.659
same,composite z-score,[8],-0.719
same,composite z-score,[9],-0.127
same,composite z-score,[10],1.19
CN(C)C(=O)[C@]1(Cc2ccccc2)N=C(c2ccc(OCCCO)cc2)O[C@@H]1c1ccccc1,composite z-score,[1],0.747
same,composite z-score,[2],0.129
same,composite z-score,[3],0.624
same,z-score,[4],-0.012 (inactive)
same,composite z-score,[5],1.13
same,composite z-score,[6],1.29
same,composite z-score,[7],-0.515
same,composite z-score,[8],0.289
same,composite z-score,[9],-0.698
same,composite z-score,[10],0.231
COc1cc(OC)c(C(O)C2C=CC3C(=O)N(c4ccccc4)C(=O)C3N2Nc2ccccc2F)cc1Br (stereo not given),composite z-score,[1],0.76
same,composite z-score,[2],0.805
same,composite z-score,[3],0.95
same,z-score,[4],0.484 (inactive)
same,composite z-score,[5],0.97
same,composite z-score,[6],0.0826
same,composite z-score,[7],0.256
same,composite z-score,[8],1.45
same,composite z-score,[9],-0.351
same,composite z-score,[10],0.625
